Only some compounds are listed: those with a hit (about 2.5% of all), similar ones and a draw of the others.
Cruzain inh noDet: blocks cruzain activity in detergent-free assay; P25779; purified cruzain, Z-FR-AMC fluorescence, no detergent; Potency, µM, most hits filed as inhibitors; hit rate 2.3% among 200,000; note: nearly all actives have a fitted effect of over 40% in size
Target sequence (P25779 123-467 limits assumed): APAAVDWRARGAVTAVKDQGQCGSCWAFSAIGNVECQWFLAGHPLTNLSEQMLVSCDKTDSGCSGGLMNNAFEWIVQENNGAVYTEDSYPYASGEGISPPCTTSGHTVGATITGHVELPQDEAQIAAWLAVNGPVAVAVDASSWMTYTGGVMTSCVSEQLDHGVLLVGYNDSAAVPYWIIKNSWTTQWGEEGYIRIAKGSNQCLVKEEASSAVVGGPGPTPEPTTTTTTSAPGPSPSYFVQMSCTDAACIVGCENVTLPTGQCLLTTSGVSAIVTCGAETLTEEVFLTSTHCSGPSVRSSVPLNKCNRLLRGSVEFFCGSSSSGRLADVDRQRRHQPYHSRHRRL
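Purified cruzain at 1.5 nM, pre-incubated 15 min with compound at room temperature in 100 mM sodium acetate pH 5.5, 5 mM DTT, 0.00005% Triton X-100. Reaction started with 2 uM Z-FR-AMC; AMC fluorescence increase over 60 s gives rate.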
Cruzain Triton: inhibitors of Trypanosoma cruzi cruzain with detergent; purified cruzain, Z-FR-AMC fluorescence, 0.01% Triton; hit rate 0.43% among 200,000; P25779; Potency, µM, hits mostly inhibitors; note: nearly all actives have a fitted effect of over 40% in size
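Steps: dispense cruzain (1.5 nM final) in acetate buffer pH 5.5 with DTT and 0.01% Triton X-100; pin-transfer compounds; incubate 15 min RT; add Z-FR-AMC (2 uM final); read fluorescence every 30 s, using the 60 s intensity change.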
Hits are given with their value; . = inactive; ? = inconclusive. Calls come from the whole dose curve; as a rule, active = well fitted curve in the direction sought with a large enough effect; inconclusive = small, poorly fitted or top-dose-only effect, or another doubt; inactive = no such curve, though single readings can be large; an effect the other way counts as inactive or inconclusive.

SMILES	Cruzain inh noDet	Cruzain Triton
CCC(=O)NCCc1nc2ccccc2n1Cc1ccccc1	.	.
CC(C)(C)C(=O)Nc1ccc(Oc2ccc3c(c2)C(=O)N(c2ccc(O)cc2)C3=O)cc1	.	.
O=C(NCc1ccccc1Cl)c1cc2c(s1)-c1ccccc1SC2	25µM	.
CCSc1ncc(Cl)c(C(=O)Nc2ccc(S(=O)(=O)N3CCCCC3)cc2)n1	.	.
CC(=O)NCCc1nc2ccccc2[nH]1	.	.
Cc1ccc(S(=O)(=O)N(C)c2ccc(OCC(=O)Nc3nc(-c4ccccc4)cs3)cc2)cc1	7.9µM	.
O=C(CSc1nc(-c2ccco2)nc2cc(=O)[nH]n12)Nc1ccc(F)cc1	?	.
O=C1CC(c2cccc(O)c2)c2cc3c(cc2N1)OCO3 (centres undefined)	.	.
OCCNc1nc(Nc2ccccc2)nc(Nc2ccccc2)n1	.	.
CC(=O)N[C@@H](c1ccccc1)[C@]1(C)C[C@H]1[C@@H](C)C(=O)Nc1ccc2ccccc2c1	?	.
C[C@@H](NC(=O)/C(C#N)=C/c1ccc(O)c(O)c1)c1ccccc1	.	.
Cc1ccc(CCNC(=O)c2ccc(CSCc3ccccc3C)o2)cc1	.	.
CCOc1ccc2nc(N/C(N)=N/C(=S)Nc3cccc(C)c3)nc(C)c2c1	32µM	.
Cc1ccc(NC(=O)N2CC3CCCN3c3ccccc32)cc1C (centres undefined)	?	.
COCCn1c(=O)c(-c2cccc(C#N)c2)nc2cnc(N(C)C)nc21	.	.
CCOC(=O)c1c(C)c(-c2ccccc2)n(CC(=O)Nc2cc(C)ccc2OC)c1C	.	.
COc1ccccc1CNC(=O)CSc1ccc(-c2sc(-c3ccccc3)nc2C)nn1	.	.
CCOc1ccc(NC(=O)C2CCN(c3nnc(-n4c(C)ccc4C)s3)CC2)cc1	.	.
COc1cc(NC(=O)c2c(-c3ccc(C)cc3)nnc3ccccc23)cc(OC)c1OC	.	.
COc1ccc(C(=O)NC(=S)Nc2ccccc2N2CCOCC2)cc1Br	?	.
Cc1cc(OCC(=O)NCC2(N3CCOCC3)CCCCC2)ccc1Cl	.	.
COc1cc(-c2noc(CCC(=O)Nc3cc(C)ccc3C)n2)cc(OC)c1OC	?	.
COc1ccc(C(=O)NNC(=O)c2cc3cc([N+](=O)[O-])ccc3oc2=O)cc1OC	.	.
Cc1ccccc1NC(=O)COC(=O)c1ccc(CSc2ccc(Cl)cc2)cc1	10µM	.
Cc1cccc(Cn2c(C)c(CNC3CCCCCC3)c(C(=O)O)c2C)c1	.	.
SMILES	Cruzain inh noDet	Cruzain Triton
COc1ccc(C(=O)c2cn(Cc3ccccc3F)c3cc4c(cc3c2=O)OCO4)cc1	.	.
COc1ccc2cc(C(=O)NCc3ccc4c(c3)CCN4C(=O)c3ccc(F)cc3)[nH]c2c1	25µM	.
O=C(Nc1ccc(-c2cc(C(F)(F)F)nn2-c2ccccc2)cc1)c1cccc(F)c1	20µM	.
CCCCCn1c(CCNC(=O)c2cccc(C)c2)nc2ccccc21	.	13µM
O=C(Nc1nc(-c2cccs2)cs1)c1ccc(S(=O)(=O)N2CCCC2)cc1	.	.
COc1ccc(-n2cc(C(=O)NC(C)c3ccccc3)c3ccccc3c2=O)cc1 (centres undefined)	.	.
N#Cc1c(/N=C/c2ccccc2)oc(-c2ccccc2)c1-c1ccccc1	32µM	.
CN(c1nnc(NC(=O)Nc2ccccc2C(F)(F)F)s1)C1CCCCC1	.	.
CCc1c(CN2CCN(c3cccc(C)c3C)CC2)csc1C	.	.
COc1ccc(NC(=O)CCS(=O)(=O)c2nc(-c3cccs3)cc(C(F)(F)F)n2)cc1OC	.	.
O=C(N/N=C/c1cn(-c2ccccc2)nc1-c1ccc(F)cc1)c1ccc2c(c1)OCO2	?	.
O=C(Cn1ncc2c1-c1ccccc1OC2)N1CCN(c2ccccc2)CC1	.	.
O=C(CSc1nnc(-c2ccc(F)cc2)o1)c1ccc2c(c1)OCCO2	13µM	.
COc1ccc2c(c1)sc1ncc(C(=O)NCc3ccc(Cl)cc3)c(=O)n12	.	.
Cc1ccc(S(=O)(=O)C(CNS(=O)(=O)c2ccc(F)c(C)c2)c2cccs2)cc1 (centres undefined)	.	.
COc1ccc([N+](=O)[O-])cc1NC(=O)Nc1ccccc1	.	.
Cc1cc(Cl)c(OCCCN(C)C)c(Br)c1	5µM	.
CC(=O)c1c(C)[nH]c(C(=O)Nc2nc(-c3ccc(Cl)cc3)cs2)c1C	.	.
Cc1ccc(C2=N/C(=C\c3cccnc3)C(=O)O2)cc1	13µM	14µM
CCc1ccc(NC(=O)c2ccc3c(c2)c(C)c(C)n3Cc2ccccc2)cc1	13µM	.
COc1cccc(Nc2nc(-c3cccc(N4C(=O)c5ccccc5C4=O)c3)cs2)c1	7.9µM	.
Cc1ccc(NC(=O)Cn2cc(S(=O)(=O)N3CCCC3)c(S(=O)(=O)N3CCCC3)c2)c(C)c1	.	.
CCCN1C(=O)CN(C2CCCCCC2)C(=O)C1c1ccc(OCC)c(OC)c1 (centres undefined)	.	.
Clc1cccc(-c2cc3nc4c(c(N5CCNCC5)n3n2)CCCC4)c1	25µM	.
COc1ccc(CCNC(=O)c2ccc3c(c2)N(Cc2ccc(Cl)cc2)C(=O)c2ccccc2S3)cc1OC	?	.
SMILES	Cruzain inh noDet	Cruzain Triton
CCN(CC)S(=O)(=O)c1cccc(C(=O)OCC(=O)Nc2ccc3c(c2)c2ccccc2n3CC)c1	7.94µM	.
COc1ccccc1NC(=O)c1ccc(CN2C(=O)C(C)=C(c3ccc(C)c(C)c3)S2(=O)=O)cc1	32µM	.
COCCn1c(=NC(=O)c2sc3ccccc3c2Cl)sc2cc(S(N)(=O)=O)ccc21	.	.
CCOC(=O)c1c(NC(=O)c2cc3ccccc3c(=O)o2)sc2c1CCC(C(C)(C)C)C2 (centres undefined)	.	.
COc1cccc(N2CCN(C(=O)c3cnn(-c4ccc(C)cc4C)c3C3CCN(C(=O)OC(C)(C)C)CC3)CC2)c1	?	.
O=C(Cc1ccccc1)NCCC1=CCCCC1	.	.
O=C1S/C(=C/c2ccccc2)C(=O)N1CC(O)Cn1c2ccccc2c2ccccc21 (centres undefined)	.	.
CCOc1ccc(-c2nnc(SCC(=O)Nc3cccc(Cl)c3C)o2)cc1	?	.
CCOC(=O)CNS(=O)(=O)c1ccc(C)cc1	.	.
COc1ccc(/C=C/c2nc(C#N)c(NCCc3ccccc3)o2)cc1OC	?	.
Cc1ccc(S(=O)(=O)C(CNC(=O)COc2ccccc2)c2cccs2)cc1 (centres undefined)	.	.
O=S(=O)(C[C@H](O)C(Cl)(Cl)Cl)NNc1ccccc1	.	.
COc1ccc(C(NC(=O)c2ccc(-c3ccccc3)cc2)c2ccccc2)cc1 (centres undefined)	7.9µM	.
CN1C(=O)C(=Cc2ccccc2Oc2ccc(Cl)c(F)c2)C(=O)N(C)C1=O	.	.
NC(=S)N/N=C/c1ccccc1OCc1cccc(Cl)c1	?	.
CCOC(=O)/C=C/C(=O)OCC(=O)Nc1ccc(OC)c(Cl)c1	16µM	13µM
Cc1ccccc1N1CCN(C2=NC(=O)/C(=C\c3cccs3)S2)CC1	?	.
CCCCC[CH2][Hg][S]C1=C2N=CNC2NC(N)=N1 (centres undefined)	.	.
CC1CCC(C(C)C)C(OC(=O)C2=C3c4ccccc4S(=O)(=O)N3CC2)C1 (centres undefined)	32µM	?

Screening results from PubChem.
